A short description of test [1]: qHTS assay to identify small molecule antagonists of the thyroid receptor (TR) signaling pathway - cell viability counter screen (AID 743064). Further: nearly all actives have a fitted effect of over 50% in size. Further: potency means the concentration at half of the fitted maximal effect. An outline of the steps:
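Same-well viability check: GH3.TRE-Luc cells stimulated with 1 nM T3 alongside test compound for 23.5 h, followed by CellTiter-Fluor fluorescence.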
Background: In qHTS, concentration-response curves come from the screen itself.

In test [2] the test system is thyroid hormone receptor (rat, GH3 cells). Briefly: qHTS assay to identify small molecule agonists of the thyroid receptor (TR) signaling pathway (AID 743066; calls by dose curve).
Test [3] deals with Estrogen receptor (Homo sapiens) (UniProt P03372). Briefly: qHTS assay to identify small molecule antagonists of the estrogen receptor alpha (ER-alpha) signaling pathway (AID 743069; active means well fitted curve in the direction sought with a large enough effect in the signal ratio in the repeat runs, not every such curve was filed as active; inconclusive means weak or mixed curves, or effect the other way; inactive means no such curve, though single readings can be large or run the other way; the % refers to the signal ratio; further: potency means the concentration at half of the fitted maximal effect). In outline:
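ER-alpha-UAS-bla GripTite HEK293 line; 2% charcoal-stripped FBS overnight; plated, 4 hr 37C/5% CO2; cpd in DMSO + 17beta-estradiol, 18 hr 37C; LiveBLAzer B/G FRET substrate 2 hr RT; fluorescence intensity.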

Test [4] in a line: qHTS assay to identify small molecule antagonists of the estrogen receptor alpha (ER-alpha) signaling pathway - cell viability counter screen (AID 743074; calls by dose curve;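 further: HEK293 cells carrying ER-alpha-UAS-bla reporter stimulated with 17beta-estradiol; nearly all actives have a fitted effect of over 45% in size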; further: potency means the concentration at half of the fitted maximal effect).
Test [5] concerns the target Estrogen receptor (Homo sapiens) (UniProt P03372). As to the kind of experiment: qHTS assay to identify small molecule agonists of the estrogen receptor alpha (ER-alpha) signaling pathway (AID 743075; calls by dose curve;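 further: HEK293 GripTite cells with ER-alpha and UAS-driven beta-lactamase reporter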).
For test [6] the target is unchanged. As to the kind of experiment: qHTS assay to identify small molecule agonists of the estrogen receptor alpha (ER-alpha) signaling pathway using the BG1 cell line (AID 743079). Further: nearly all actives have a fitted effect of over 20% in size. To be noted: BG1Luc4E2 cells, ERE-luciferase agonist, 22 h; activation: at 70.3 µM (top of the series).
The nature of test [7]: qHTS assay to identify small molecule antagonists of the estrogen receptor alpha (ER-alpha) signaling pathway using the BG1 cell line (AID 743080; calls by dose curve;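 further: BG1 cells stimulated with 17beta-estradiol alongside compound; nearly all actives have a fitted effect of over 25% in size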; further: potency means the concentration at half of the fitted maximal effect). An outline of the steps: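 Readout is ONE-Glo luminescence, taken 30 min at room temperature after reagent addition, preceded by a CellTiter-Fluor viability read; BG1-Luc-4E2 cells had received compound and 17beta-estradiol for 21.5 h at 37 C.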

A short description of test [8]: qHTS assay to identify small molecule antagonists of the estrogen receptor alpha (ER-alpha) signaling pathway using the BG1 cell line - cell viability counter screen (AID 743081).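 Further: compound given together with 17beta-estradiol as the ER stimulus; nearly all actives have a fitted effect of over 45% in size.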 Further: potency means the concentration at half of the fitted maximal effect.
In another test the target is Aromatase (Homo sapiens) (UniProt P11511). As to the kind of experiment: qHTS assay to identify aromatase inhibitors (AID 743083). Further: nearly all actives have a fitted effect of over 55% in size. Further: potency means the concentration at half of the fitted maximal effect.
Chain of Aromatase (Homo sapiens) (P11511 whole entry, looked up): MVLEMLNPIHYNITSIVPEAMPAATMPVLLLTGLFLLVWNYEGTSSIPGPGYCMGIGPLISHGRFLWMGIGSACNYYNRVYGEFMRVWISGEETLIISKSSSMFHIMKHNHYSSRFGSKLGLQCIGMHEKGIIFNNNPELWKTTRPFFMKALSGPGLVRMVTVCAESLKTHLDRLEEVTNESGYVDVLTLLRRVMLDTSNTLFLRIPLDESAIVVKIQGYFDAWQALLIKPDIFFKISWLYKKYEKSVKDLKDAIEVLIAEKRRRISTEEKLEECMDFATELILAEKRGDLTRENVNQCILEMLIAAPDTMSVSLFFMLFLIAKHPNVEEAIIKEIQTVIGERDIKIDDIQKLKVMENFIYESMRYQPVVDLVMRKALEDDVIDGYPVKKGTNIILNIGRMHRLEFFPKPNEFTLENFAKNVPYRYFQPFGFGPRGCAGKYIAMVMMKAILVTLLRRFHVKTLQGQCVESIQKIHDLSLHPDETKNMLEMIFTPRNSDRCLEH
Test [9] is described as follows: qHTS assay to identify small molecule antagonists of the thyroid receptor (TR) signaling pathway (AID 743065). Further: nearly all actives have a fitted effect of over 55% in size. An outline of the steps:
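Antagonism measured as loss of luciferase signal in GH3 cells stably carrying a TRE-luciferase reporter, co-treated with compound and T3 (1 nM final) for 23.5 h at 37 C. Viability was read in the same well by CellTiter-Fluor.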

Several values for one entry are separate records, joined by “and”; a condition that tells them apart may be missing. Identical values can stand only once. Some structures have more than one record in an assay (separate samples or runs), and their calls can disagree. Activity calls are given as the source filed them. Unless noted, the call rests on the fitted dose curve; in most records, active means well fitted curve in the direction sought with a large enough effect in the repeat runs; inconclusive means weak or mixed curves; inactive means no such curve, though single readings can be large; an effect the other way counts as inactive or inconclusive.
On the % scale 0 is the no-effect control and ±100 the full control effect.

Chain of Estrogen receptor (Homo sapiens) (P03372 whole entry, looked up): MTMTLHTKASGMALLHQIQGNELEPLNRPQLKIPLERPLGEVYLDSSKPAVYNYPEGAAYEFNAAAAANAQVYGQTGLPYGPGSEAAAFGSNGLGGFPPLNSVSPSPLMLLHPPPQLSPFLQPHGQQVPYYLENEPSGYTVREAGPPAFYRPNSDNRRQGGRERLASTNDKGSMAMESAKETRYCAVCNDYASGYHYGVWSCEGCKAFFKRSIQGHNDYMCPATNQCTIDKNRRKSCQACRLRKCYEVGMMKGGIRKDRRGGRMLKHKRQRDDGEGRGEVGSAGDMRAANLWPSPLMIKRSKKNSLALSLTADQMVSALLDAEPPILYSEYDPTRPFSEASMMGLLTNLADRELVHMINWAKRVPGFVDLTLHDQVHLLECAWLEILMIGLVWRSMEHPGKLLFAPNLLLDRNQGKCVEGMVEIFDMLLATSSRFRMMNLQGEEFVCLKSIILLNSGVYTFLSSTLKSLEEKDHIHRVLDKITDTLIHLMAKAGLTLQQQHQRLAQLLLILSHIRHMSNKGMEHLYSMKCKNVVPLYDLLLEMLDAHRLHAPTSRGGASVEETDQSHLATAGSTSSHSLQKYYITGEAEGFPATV

For the compound `O=P(Cl)(Cl)Cl`, the Potency result in test [1], in test [2], in test [3], in test [4], in [5] and in [6] was “inactive” in each case. Further, the Potency result (in [7]; in test [8]; in the test with Aromatase (Homo sapiens)) was “inactive” each time.

For the compound `C[N+]1(C)[C@@H]2CC[C@H]1CC(OC(=O)C(CO)c1ccccc1)C2` (stereo partly specified), the Potency entry (in [1]; in test [2]; in test [4]; in [7]; in test [8]; with Aromatase (Homo sapiens)) was “inactive” in each case.

For the compound `Clc1ccc(C(c2ccc(Cl)cc2)C(Cl)Cl)cc1`, the Potency in test [1] is 24.7 µM (active) and 68.6 µM (active); with Aromatase (Homo sapiens), 62.1 µM (active) and inactive. The Potency result in [2], in [3], in test [4], in [5], in test [7] and in test [8] was “inactive” throughout.

Consider `ClSC(Cl)(Cl)Cl`, for which the Potency result in test [1], in test [2], in test [3], in [4], in test [5] and in test [6] was “inactive” each time. Also, the Potency result (in [7]; in test [8]; in the test with Aromatase (Homo sapiens)) was “inactive” in each case.

For `O=c1[nH]c(Cl)c(Cl)cc1Cl`, the Potency entry (in test [1]; in test [2]; in test [4]; in test [8]; in the test with Aromatase (Homo sapiens)) was “inactive” in each case.

`Oc1ccc2[nH]cc(CCCCN3CC=C(c4ccccc4)CC3)c2c1`: in [1], the Potency was 8.41 µM (active). For the same compound, the Potency entry (in test [2]; in test [4]; with Aromatase (Homo sapiens)) was “inactive” each time.

With `CCCCCCCCCCCCCCn1cc[n+](C)c1`, the Potency in [1] is 2.74 µM (active) and 15.2 µM (active); in test [3], 7.78 µM [inconclusive] (active) and 1.22 µM [inconclusive] (active) and inactive; in [4] it was 48.5 µM (active) and inactive; in test [7], 1.37 µM (active) and 4.8 µM (active) and inactive; in [8], 30.7 µM (active) and 24.1 µM (active); with Aromatase (Homo sapiens), 2.44 µM (active) and 5.39 µM (active) and inactive. In addition, the Potency result in [2], in test [5] and in [6] was “inactive” each time.

Consider `CC(=O)O.CC(=O)O.CC(=O)O.CC(=O)O.CC(=O)O.CC(=O)O.CC(=O)O.O.O.[Cr].[Cr].[Cr]`, for which the Potency result (in [1]; in [2]; in [4]; in test [8]; in the test with Aromatase (Homo sapiens)) was “inactive” in each case.

With `CSC(C)(C)/C=N/O`, the Potency result in test [9], in test [2], in test [3], in test [4], in test [5] and in [7] was “inactive” each time. The Potency entry (in [8]; with Aromatase (Homo sapiens)) was “inactive” throughout.

Regarding `CC(Cc1ccc2c(c1)OCO2)NO` (stereo unspecified), the Potency result in [9], in [2], in [3], in test [4], in test [5] and in test [6] was “inactive” each time. Also, the Potency entry (in test [7]; in [8]; in the test with Aromatase (Homo sapiens)) was “inactive” throughout.

For the compound `CCCN`, the Potency result (in [1]; in test [4]; in test [8]; with Aromatase (Homo sapiens)) was “inactive” throughout.

On to `COC(=O)/C=C(\C)OP(=O)(OC)OC`, for which the Potency result in test [9], in [2], in test [3], in [4], in test [7] and in test [8] was “inactive” in each case.

As for `CCCCC/C=C\C/C=C\C/C=C\C/C=C\CCCC(=O)NCC(=O)O`, the results for the activity, negative = inhibition (in [9]; in test [3]; with Aromatase (Homo sapiens)) were 6.65% [at 8.44 µM] (inactive), -29.7% [at 6.71 µM] (inactive) and 4.53% [at 8.47 µM] (inactive), respectively. Besides, the activation was 2.19% [at 8.08 µM] (inactive) in [2], -3.03% [at 6.71 µM] (inactive) in [5] and 2.37% [at 8.47 µM] (inactive) in test [6]. Also, the activity, negative = cytotoxicity in test [4] is -15.9% [at 6.72 µM] (inactive). In addition, the activity change, negative = inhibition in test [7] is 0.823% [at 8.47 µM] (inactive). Also, the activity change, negative = cytotoxicity in test [8] was 0.607% [at 8.47 µM] (inactive).

As for `C=Cc1cccc(CCl)c1`, the Potency entry in [9], in [2], in [3], in [4], in [5] and in test [6] was “inactive” in each case. For the same compound, the Potency entry (in test [7]; in test [8]; with Aromatase (Homo sapiens)) was “inactive” throughout.

For `O=S1(=O)OCC2C(CO1)C1(Cl)C(Cl)=C(Cl)C2(Cl)C1(Cl)Cl` (stereo unspecified), the Potency (in test [1]; with Aromatase (Homo sapiens)) was 54.5 µM (active) in each case. Also, the Potency result in test [3], in test [5], in test [6] and in [8] was “inactive” throughout.

Turning to `CN1CCc2cc(Cl)c(O)cc2[C@H]2c3ccccc3CC[C@@H]21`, the Potency in test [1] was 13.3 µM (active). Moreover, the Potency entry (in [4]; in [5]; in test [6]; with Aromatase (Homo sapiens)) was “inactive” in each case.

For the origin of these results see PubChem BioAssay (Tox21).
